Test results: PubChem BioAssay AID1159580 (chemical genetic matrix, 2015)
Several values for one entry are separate records, joined by “and”; a condition that tells them apart may be missing. Equal entries are not always repeated. Out of some 5,500 compounds screened, about 2,000 (36%) were called active. Inconclusive results (about 18%) are left out. Cut-off read from the data, not from the text of the source: active = normalized growth mostly below about 0.91 (no sharp cut-off); inconclusive = no clear call, values can overlap the other calls; inactive = mostly above about 0.92. The list shows a part of the results.

Test: chemical genetic growth profiling, strain panel (AID 1159580);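 note: tested at 20 µM; growth read once vehicle control cultures reached saturation at 30 °C; 1 = growth at the plate median or of vehicle wells; lower values mean less growth of the strain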
Conditions: growth OD

SMILES: CN(C)CCCN1c2ccccc2CCc2ccc(Cl)cc21
- normalized growth (S. cerevisiae deletion strains, locus YJR066W, strain TOR1, active compounds read low): 0.923 (inactive)
- normalized growth (S. cerevisiae deletion strains, locus YKL009W, strain mrt4, active compounds read low): 0.971 (inactive)
- normalized growth (S. cerevisiae deletion strains, locus YKL068W, active compounds read low): 0.991 (inactive)
- normalized growth (S. cerevisiae deletion strains, locus YKL085W, strain MDH1 (second series), active compounds read low): 0.994 (inactive)
- normalized growth (S. cerevisiae deletion strains, locus YKL085W, strain MDH1, active compounds read low): 0.994 (inactive)
- normalized growth (S. cerevisiae deletion strains, locus YKL160W, strain elf1, active compounds read low): 0.993 (inactive)
- normalized growth (S. cerevisiae deletion strains, locus YKL190W, strain CNB1, active compounds read low): 0.953 (inactive)
- normalized growth (S. cerevisiae deletion strains, locus YKR001C, strain vps1, active compounds read low): 0.644 (active)
- normalized growth (S. cerevisiae deletion strains, locus YKR026C, strain gcn3, active compounds read low): 1.01 (inactive)
- normalized growth (S. cerevisiae deletion strains, locus YKR091W, strain srl3, active compounds read low): 1 (inactive)
- normalized growth (S. cerevisiae deletion strains, locus YLL001W, strain dnm1, active compounds read low): 1.01 (inactive)
- normalized growth (S. cerevisiae deletion strains, locus YLL026W, active compounds read low): 0.982 (inactive)
- normalized growth (S. cerevisiae deletion strains, locus YLL041C, strain sdh2, active compounds read low): 1 (inactive)
- normalized growth (S. cerevisiae deletion strains, locus YLR027C, strain aat2, active compounds read low): 0.996 (inactive)
- normalized growth (S. cerevisiae deletion strains, locus YLR039C, strain RIC1, active compounds read low): 1.35 [resistant] (active)
- normalized growth (S. cerevisiae deletion strains, locus YLR058C, strain SHM2, active compounds read low): 0.946 (inactive)
- normalized growth (S. cerevisiae deletion strains, locus YLR102C, strain apc9, active compounds read low): 0.995 (inactive)
- normalized growth (S. cerevisiae deletion strains, locus YLR113W, strain HOG1, active compounds read low): 0.983 (inactive)
- normalized growth (S. cerevisiae deletion strains, locus YLR221C, strain rsa3, active compounds read low): 0.999 (inactive)
- normalized growth (S. cerevisiae deletion strains, locus YLR258W, strain gsy2, active compounds read low): 0.961 (inactive)
- normalized growth (S. cerevisiae deletion strains, locus YLR262C, strain YPT6 (second series), active compounds read low): 1.14 (inactive)
- normalized growth (S. cerevisiae deletion strains, locus YLR262C, strain YPT6, active compounds read low): 1.33 (inactive)
- normalized growth (S. cerevisiae deletion strains, locus YLR268W, strain sec22, active compounds read low): 0.961 (inactive)
- normalized growth (S. cerevisiae deletion strains, locus YLR320W, strain mms22, active compounds read low): 1 (inactive)
- normalized growth (S. cerevisiae deletion strains, locus YLR330W, strain CHS5, active compounds read low): 0.996 (inactive)
- normalized growth (S. cerevisiae deletion strains, locus YLR342W, strain FKS1 (second series), active compounds read low): 0.615 (active)
- normalized growth (S. cerevisiae deletion strains, locus YLR342W, strain FKS1, active compounds read low): 0.998 (inactive)
- normalized growth (S. cerevisiae deletion strains, locus YLR357W, strain rsc2, active compounds read low): 0.974 (inactive)
- normalized growth (S. cerevisiae deletion strains, locus YLR370C, strain arc18, active compounds read low): 0.993 (inactive)
- normalized growth (S. cerevisiae deletion strains, locus YLR371W, strain rom2, active compounds read low): 0.984 (inactive)
- normalized growth (S. cerevisiae deletion strains, locus YLR384C, strain iki3, active compounds read low): 1 (inactive)
- normalized growth (S. cerevisiae deletion strains, locus YLR418C, strain cdc73, active compounds read low): 0.64 (active)
- normalized growth (S. cerevisiae deletion strains, locus YML016C, strain PPZ1, active compounds read low): 0.978 (inactive)
- normalized growth (S. cerevisiae deletion strains, locus YML032C, strain rad52, active compounds read low): 0.967 (inactive)
- normalized growth (S. cerevisiae deletion strains, locus YML120C, strain ndi1, active compounds read low): 0.986 (inactive)
- normalized growth (S. cerevisiae deletion strains, locus YML124C, strain tub3, active compounds read low): 0.989 (inactive)
- normalized growth (S. cerevisiae deletion strains, locus YMR058W, strain fet3, active compounds read low): 0.966 (inactive)
- normalized growth (S. cerevisiae deletion strains, locus YMR078C, strain ctf18, active compounds read low): 0.989 (inactive)
- normalized growth (S. cerevisiae deletion strains, locus YMR125W, strain sto1, active compounds read low): 0.962 (inactive)
- normalized growth (S. cerevisiae deletion strains, locus YMR129W, active compounds read low): 1 (inactive)
- normalized growth (S. cerevisiae deletion strains, locus YMR205C, strain PFK2, active compounds read low): 0.979 (inactive)
- normalized growth (S. cerevisiae deletion strains, locus YMR223W, strain ubp8, active compounds read low): 0.934 (inactive)
- normalized growth (S. cerevisiae deletion strains, locus YMR231W, strain pep5, active compounds read low): 0.999 (inactive)
- normalized growth (S. cerevisiae deletion strains, locus YMR263W, strain SAP30, active compounds read low): 0.892 (inactive) and 1.04 (inactive)
- normalized growth (S. cerevisiae deletion strains, locus YMR307W, strain GAS1, active compounds read low): 0.726 (inactive)
- normalized growth (S. cerevisiae deletion strains, locus YNL067W, strain RPL9B, active compounds read low): 0.924 (inactive)
- normalized growth (S. cerevisiae deletion strains, locus YNL071W, strain lat1, active compounds read low): 1.01 (inactive)
- normalized growth (S. cerevisiae deletion strains, locus YNL175C, strain NOP13, active compounds read low): 1.07 (inactive)
- normalized growth (S. cerevisiae deletion strains, locus YNL183C, strain NPR1, active compounds read low): 0.934 (inactive)
- normalized growth (S. cerevisiae deletion strains, locus YNL209W, strain ssb2, active compounds read low): 0.926 (active)
- normalized growth (S. cerevisiae deletion strains, locus YNL224C, strain SQS1, active compounds read low): 1.04 (inactive)
- normalized growth (S. cerevisiae deletion strains, locus YNL233W, strain BNI4, active compounds read low): 0.877 (inactive)
- normalized growth (S. cerevisiae deletion strains, locus YNL248C, strain rpa49, active compounds read low): 0.983 (inactive)
- normalized growth (S. cerevisiae deletion strains, locus YNL250W, strain rad50, active compounds read low): 0.996 (inactive)
- normalized growth (S. cerevisiae deletion strains, locus YNL271C, strain bni1, active compounds read low): 0.993 (inactive)
- normalized growth (S. cerevisiae deletion strains, locus YNL298W, strain CLA4, active compounds read low): 0.999 (inactive)
- normalized growth (S. cerevisiae deletion strains, locus YNL307C, strain MCK1, active compounds read low): 0.961 (inactive)
- normalized growth (S. cerevisiae deletion strains, locus YNL322C, strain KRE1 (second series), active compounds read low): 1.01 (inactive)
- normalized growth (S. cerevisiae deletion strains, locus YNL322C, strain KRE1, active compounds read low): 0.988 (inactive) and 0.981 (inactive)
- normalized growth (S. cerevisiae deletion strains, locus YNR049C, strain mso1, active compounds read low): 1.01 (inactive)
- normalized growth (S. cerevisiae deletion strains, locus YNR052C, strain pop2, active compounds read low): 0.935 (inactive)
- normalized growth (S. cerevisiae deletion strains, locus YOL006C, strain TOP1, active compounds read low): 0.311 (active)
- normalized growth (S. cerevisiae deletion strains, locus YOL012C, strain htz1): 1.42 (inactive)
- normalized growth (S. cerevisiae deletion strains, locus YOL147C, strain pex11, active compounds read low): 0.989 (inactive)
- normalized growth (S. cerevisiae deletion strains, locus YOR001W, strain rrp6, active compounds read low): 0.982 (inactive)
- normalized growth (S. cerevisiae deletion strains, locus YOR061W, strain CKA2, active compounds read low): 0.847 (active)
- normalized growth (S. cerevisiae deletion strains, locus YOR069W, strain VPS5, active compounds read low): 0.984 (inactive)
- normalized growth (S. cerevisiae deletion strains, locus YOR070C, strain gyp1, active compounds read low): 0.99 (inactive)
- normalized growth (S. cerevisiae deletion strains, locus YOR080W, strain dia2, active compounds read low): 1 (inactive)
- normalized growth (S. cerevisiae deletion strains, locus YOR083W, strain WHI5 (second series), active compounds read low): 1.1 (inactive)
- normalized growth (S. cerevisiae deletion strains, locus YOR083W, strain WHI5, active compounds read low): 0.985 (inactive)
- normalized growth (S. cerevisiae deletion strains, locus YOR106W, strain vam3, active compounds read low): 0.846 (active)
- normalized growth (S. cerevisiae deletion strains, locus YOR136W, strain idh2, active compounds read low): 1.01 (inactive)
- normalized growth (S. cerevisiae deletion strains, locus YOR144C, strain elg1, active compounds read low): 0.991 (inactive)
- normalized growth (S. cerevisiae deletion strains, locus YOR184W, strain ser1, active compounds read low): 0.96 (inactive)
- normalized growth (S. cerevisiae deletion strains, locus YOR231W, strain MKK1, active compounds read low): 0.999 (inactive)
- normalized growth (S. cerevisiae deletion strains, locus YOR265W, strain rbl2, active compounds read low): 1 (inactive)
- normalized growth (S. cerevisiae deletion strains, locus YOR270C, strain vph1, active compounds read low): 0.567 (active)
- normalized growth (S. cerevisiae deletion strains, locus YOR290C, strain snf2, active compounds read low): 0.903 (inactive)
- normalized growth (S. cerevisiae deletion strains, locus YOR316C, strain cot1, active compounds read low): 0.977 (inactive)
- normalized growth (S. cerevisiae deletion strains, locus YPL051W, strain arl3, active compounds read low): 0.989 (inactive)
- normalized growth (S. cerevisiae deletion strains, locus YPL078C, strain atp4, active compounds read low): 0.987 (inactive)
- normalized growth (S. cerevisiae deletion strains, locus YPL106C, strain sse1, active compounds read low): 1.02 (inactive)
- normalized growth (S. cerevisiae deletion strains, locus YPL240C, strain hsp82, active compounds read low): 0.99 (inactive)
- normalized growth (S. cerevisiae deletion strains, locus YPL241C, strain CIN2, active compounds read low): 0.986 (inactive) and 0.999 (inactive)
- normalized growth (S. cerevisiae deletion strains, locus YPL256C, strain CLN2, active compounds read low): 1.02 (inactive)
- normalized growth (S. cerevisiae deletion strains, locus YPR119W, strain clb2, active compounds read low): 0.993 (inactive)
- normalized growth (S. cerevisiae deletion strains, locus YPR141C, strain kar3, active compounds read low): 0.99 (inactive)
- normalized growth (S. cerevisiae deletion strains, locus YPR163C, strain tif3, active compounds read low): 0.728 (active)
- normalized growth (S. cerevisiae deletion strains, locus YPR167C, strain met16, active compounds read low): 0.986 (inactive)
- normalized growth (S. cerevisiae deletion strains, strain wtn01, active compounds read low): 0.928 (inactive)
- normalized growth (S. cerevisiae strains, strain wild type, active compounds read low): 0.902 (inactive)
